Records with an inconclusive call do not appear. The source made the active and inactive calls. The calls were made as follows, unless noted: active = hit-call score of the fitted dose curve at least 0.9, where 1 is the maximum; inactive = score below 0.9.
What was measured:
[1] = TOX21_p53_BLA_p2_viability: Viability Assessment in the Tox21 HCT-116 p53 Agonism Beta-lactamase Assay, Phase 2 (AID 2283591; active = hit-call score of the fitted dose curve at least 0.9, where 1 is the maximum;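 also: compound exposure lasted 16 h at 37 °C; actives lower the ATP signal meaning cytotoxicity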)
Summary of the method: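 HCT116 p53-bla cells, 4000/well, dosed after 5 h plating (217-fold dilution of DMSO stocks) and incubated 16 h at 37C. Viability taken as cellular ATP by CellTiter-Glo luminescence after 30 min RT; signal loss marks cytotoxicity.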

[2] = TOX21_p53_BLA_p3_viability: Viability Assessment in the Tox21 HCT-116 p53 Agonism Beta-lactamase Assay, Phase 3 (AID 2283593; active = hit-call score of the fitted dose curve at least 0.9, where 1 is the maximum;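 also: cells exposed to compound for 16 h before reading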)
Summary of the method: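 HCT116 cells, 4000/well, dosed 5 h after plating by pin transfer (217-fold dilution from DMSO stock) and incubated 16 h at 37C, 5% CO2. Viability read as ATP luminescence with CellTiter-Glo after 30 min at room temperature.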

[3] = TOX21_p53_BLA_p4_viability: Viability Assessment in the Tox21 HCT-116 p53 Agonism Beta-lactamase Assay, Phase 4 (AID 2283597; active = hit-call score of the fitted dose curve at least 0.9, where 1 is the maximum;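 also: hits lower the luminescence signal meaning cytotoxicity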)
Summary of the method: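 Cytotoxicity was inferred from loss of CellTiter-Glo luminescence. HCT116 cells had been dosed with compounds after 5 h plating, incubated 16 h at 37C and 5% CO2, and exposed to the CCF4-AM substrate for 2 h.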

[4] = molecular target: Cellular tumor antigen p53 (Homo sapiens) (UniProt P04637); test: TOX21_p53_BLA_p5_ratio: Tox21 HCT-116 p53 Agonism Beta-lactamase Assay, Ratio, Phase 5 (AID 2283599; active = hit-call score of the fitted dose curve at least 0.9, where 1 is the maximum)
Summary of the method: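 HCT-116 p53-bla cells (4000/well) plated 5 h, dosed with compound (217-fold DMSO dilution) for 16 h at 37 C; CCF4-AM substrate 2 h at room temperature. Activity is the 460/530 nm emission ratio (405 nm excitation), fitted in gain-of-signal direction versus DMSO.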

[5] = CCTE_Shafer_MEA_dev_firing_rate_mean: CCTE's Neural Network Formation Assay for Mean Firing Rate, Shafer Lab (AID 2284031)
Summary of the method: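 Extracellular spike frequency, AUC over DIV 5–12 recordings, in rat cortical neuron MEA cultures dosed from plating; loss direction vs DMSO.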

[6] = CCTE_Shafer_MEA_dev_per_burst_spike_percent: CCTE's Neural Network Formation Assay for Percent of Spikes in a Burst, Shafer Lab (AID 2284032)
Summary of the method: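 Value is trapezoidal AUC over recordings on days 5, 7, 9 and 12 of the well-mean fraction of spikes falling in single-electrode bursts; rat cortical cultures exposed continuously from plating, treatment renewed DIV 5 and 9, fitted downward against DMSO.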

[7] = CCTE_Shafer_MEA_dev_active_electrodes_number: CCTE's Neural Network Formation Assay for Number of Active Electrodes, Shafer Lab (AID 2284040; active = hit-call score of the fitted dose curve at least 0.9, where 1 is the maximum)
Summary of the method: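 Developing rat cortical networks on MEAs, exposed DIV 0–12. Value is the AUC of active-electrode counts (≥5 spikes/min) from days 5, 7, 9, 12, relative to DMSO.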

[8] = CCTE_Shafer_MEA_dev_burst_rate: CCTE's Neural Network Formation Assay for Burst Rate, Shafer Lab (AID 2284042)
Summary of the method: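 Exposure ran continuously over 12 days of network development in rat cortical cultures, with compound refreshed during full media changes on DIV 5 and 9. Single-electrode bursts per recording time, well-mean over active electrodes, trapezoidal AUC across days 5–12, fitted downward relative to DMSO.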

[9] = CCTE_Shafer_MEA_dev_bursting_electrodes_number: CCTE's Neural Network Formation Assay for Number of Bursting Electrodes, Shafer Lab (AID 2284043; active = hit-call score of the fitted dose curve at least 0.9, where 1 is the maximum)
Summary of the method: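 Rat cortical primary neurons, 48-well MEA, 16 electrodes/well; dosing DIV 0–12, re-dosed with full media change DIV 5, 9. Recordings DIV 5/7/9/12, AxIS adaptive spike detector; bursting electrode = ≥1 burst/2 min. AUC across days; loss of signal vs DMSO.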

[10] = CCTE_Shafer_MEA_dev_per_burst_interspike_interval: CCTE's Neural Network Formation Assay for Burst Interspike Interval, Shafer Lab (AID 2284044)
Summary of the method: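 Rat cortical primary cultures, 16 electrodes/well; compound from plating, renewed with full media change DIV 5 and 9. Spikes via adaptive detector; per-burst ISI well-mean over active bursting electrodes; AUC of DIV 5/7/9/12 recordings; loss-direction fit vs DMSO.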

[11] = CCTE_Shafer_MEA_dev_burst_duration_mean: CCTE's Neural Network Formation Assay for Mean Burst Duration, Shafer Lab (AID 2284045)
Summary of the method: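 Rat cortical cultures, 1.5 x 10^5 cells/well with laminin drop; continuous dosing days 0–12, media plus treatment refreshed DIV 5, 9. AxIS adaptive spike detection; mean single-electrode burst duration, AUC over four recordings, negative direction vs DMSO.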

[12] = CCTE_Shafer_MEA_dev_interburst_interval_mean: CCTE's Neural Network Formation Assay for Mean Interburst Interval, Shafer Lab (AID 2284046);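 also: well-mean interburst interval of bursting electrodes as AUC over four recording days; curve fitted for decrease in interburst interval relative to DMSO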
Summary of the method: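 Primary rat cortical neurons on PEI-coated 48-well MEA plates (laminin added with cells at plating) (16 electrodes/well), exposed from plating day 0 with renewal at DIV 5 and 9. Mean inter-burst interval averaged over bursting electrodes, AUC across days 5, 7, 9, 12; DMSO baseline.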

[13] = CCTE_Shafer_MEA_dev_inter_network_spike_interval_mean: CCTE's Neural Network Formation Assay for Mean Inter-network Spike Interval, Shafer Lab (AID 2284047)
Summary of the method: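 Mean time between consecutive network-spike peaks, recorded extracellularly (adaptive spike detection) on DIV 5, 7, 9 and 12, summarized as trapezoidal AUC. Rat cortical cultures on MEAs dosed continuously days 0–12, re-dosed at feeds; loss-of-signal fit relative to DMSO.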

[14] = CCTE_Shafer_MEA_dev_network_spike_number: CCTE's Neural Network Formation Assay for Number of Network Spikes, Shafer Lab (AID 2284048);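 also: synchronized bursts across electrodes counted on days 5 7 9 12 and integrated as AUC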
Summary of the method: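 Rat cortical primary cultures on 48-well MEA (16 electrodes/well); continuous exposure DIV 0–12, full medium and treatment exchange DIV 5, 9. Readout: network spike count, AxIS adaptive detection, recordings DIV 5/7/9/12 collapsed to AUC; loss-of-signal fit, DMSO baseline.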

[15] = CCTE_Shafer_MEA_dev_network_spike_peak: CCTE's Neural Network Formation Assay for Mean Number of Electrodes in Network Spike, Shafer Lab (AID 2284049)
Summary of the method: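 Network-spike peak electrode count from recordings on days 5, 7, 9 and 12 was combined as trapezoidal area under the curve. Rat cortical cultures were treated continuously from plating, with compound renewed at each feed (DIV 5, 9); fits versus DMSO.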

[16] = CCTE_Shafer_MEA_dev_spike_duration_mean: CCTE's Neural Network Formation Assay for Mean Spike Duration, Shafer Lab (AID 2284051);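 also: mean network spike duration pooled as area under curve over DIV 5 to 12 recordings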
Summary of the method: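 Spontaneous activity was recorded on days 5, 7, 9 and 12 from rat cortical cultures grown on microelectrode arrays and dosed continuously from day 0, with media and compound renewed after the DIV 5 and 9 recordings. Network-spike duration was collapsed by area under the curve.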

[17] = CCTE_Shafer_MEA_dev_network_spike_duration_std: CCTE's Neural Network Formation Assay for Standard Deviation of Network Spike Duration, Shafer Lab (AID 2284052);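 also: hits are decreases in network spike duration SD versus DMSO vehicle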
Summary of the method: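 Network spike duration variability was collapsed across recordings on days 5, 7, 9 and 12 by trapezoidal area-under-curve and fitted downward against DMSO. Cultures were rat cortical neurons on PEI-coated MEA plates, dosed continuously from plating, refed with compound DIV 5/9.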

[18] = CCTE_Shafer_MEA_dev_per_network_spike_spike_number_mean: CCTE's Neural Network Formation Assay for Mean Number of Spikes in a Network Spike, Shafer Lab (AID 2284053)
Summary of the method: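 Mean spike count within each network spike, taken in a 0.05 s window at its peak, was recorded on days 5, 7, 9 and 12 and integrated as trapezoidal area under the curve. Rat cortical cultures on MEA plates received continuous compound from day 0, refreshed at medium changes on DIV 5 and 9.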

[19] = CCTE_Shafer_MEA_dev_per_network_spike_spike_percent: CCTE's Neural Network Formation Assay for Percent of Spikes in a Network Spike, Shafer Lab (AID 2284054)
Summary of the method: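 Read-out: percent of spikes falling in a 0.05 s window at network-spike peak, from spontaneous MEA recordings on days 5, 7, 9 and 12; trapezoidal AUC; loss of signal versus DMSO. Rat cortical cultures, compound present throughout.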

[20] = CCTE_Shafer_MEA_dev_AB: CCTE's Alamar Blue Assay for Cytotoxicity in the Neural Network Formation Assay, Shafer Lab (AID 2284083; active = hit-call score of the fitted dose curve at least 0.9, where 1 is the maximum;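 also: resazurin reduction fluorescence as viability of cultured neurons; twelve days of exposure from plating with re-dosing on DIV 5 and 9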)
Summary of the method: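 Resazurin fluorescence, relative to DMSO, gauges viability after twelve days of exposure that began at plating of rat cortical neurons (1.5 x 10^5 cells/well, 48-well MEA); treatment renewed with full medium exchange on DIV 5 and 9.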

[21] = CCTE_Shafer_MEA_dev_mutual_information_norm: CCTE's Neural Network Formation Assay for Mutual Information Normalization, Shafer Lab (AID 2284091)
Summary of the method: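 Neurons from rat cortex were seeded at 1.5 x 10^5 cells/well onto PEI-coated MEAs in a laminin drop, then exposed to compound from day 0 for twelve days. Network recordings on four days gave mutual information, summarised by AUC relative to DMSO.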

[22] = CCTE_Shafer_MEA_dev_correlation_coefficient_mean: CCTE's Neural Network Formation Assay for Mean Correlation Coefficient, Shafer Lab (AID 2284093)
Summary of the method: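 Primary rat cortical neurons on PEI-coated 48-well MEA plates (16 electrodes/well) were exposed from plating day 0 through DIV12, with compound renewed at DIV5 and 9. Pairwise spike correlations were averaged per well; trapezoidal AUC across DIV5, 7, 9, 12.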

[23] = CCTE_Mundy_HCI_Cortical_Synap_Neur_Matur_NeuriteSpotCountPerNeuriteLength: CCTE's Synaptogenesis and Neurite Maturation Assay in rat cortical cells for Neurite Spot Count per Neurite Length, Mundy Lab (AID 2284210)
Summary of the method: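 Read-out: synaptophysin puncta counted along MAP2-stained neurites, normalised to neurite length, by automated high-content imaging. Rat cortical cells; AraC DIV 5; chemical dosing DIV 7; termination DIV 12. DMSO baseline.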

[24] = CCTE_Mundy_HCI_Cortical_NOG_NeuriteLength: CCTE's Neurite Outgrowth Assay in rat cortical cells for Neurite Length, Mundy Lab (AID 2284213)
Summary of the method: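 First, rat primary cortical cells were plated and, 2 h later, given test chemical as a 1/10 dilution. Finally, βIII-tubulin immunostaining enabled automated imaging of neurite length.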

[25] = CCTE_Mundy_HCI_Cortical_Synap_Neur_Matur_NeuriteLength: CCTE's Synaptogenesis and Neurite Maturation Assay in rat cortical cells for Neurite Length, Mundy Lab (AID 2284214)
Summary of the method: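 DMSO-normalised neurite length, from high-content imaging of anti-MAP2-stained rat cortical cells fixed at DIV 12. Glia were suppressed with AraC (DIV 5) before chemical exposure from DIV 7.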

[26] = CCTE_Mundy_HCI_Cortical_Synap_Neur_Matur_NeuriteSpotCountPerNeuron: CCTE's Synaptogenesis and Neurite Maturation Assay in rat cortical cells for Neurite Spot Count per Neuron Count, Mundy Lab (AID 2284215)
Summary of the method: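 Rat primary cortical cells received AraC at DIV 5, then chemicals with a media change at DIV 7, and were fixed at DIV 12. Synaptophysin puncta on MAP2-stained neurites per neuron were counted by high-content imaging, fitted relative to DMSO.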

[27] = CCTE_Mundy_HCI_Cortical_Synap_Neur_Matur_SynapseCount: CCTE's Synaptogenesis and Neurite Maturation Assay in rat cortical cells for Synapse Count, Mundy Lab (AID 2284218)
Summary of the method: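 Endpoint: synapses/neuron by HCI (synaptophysin puncta on MAP2-labelled neurites, Hoechst nuclei). Rat primary cortical cells, AraC DIV 5, dosed DIV 7, fixed DIV 12; DMSO negative control.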

[28] = CCTE_Mundy_HCI_hN2_NOG_NeuriteLength: CCTE's Neurite Outgrowth Assay in human hN2 cells for Neurite Length, Mundy Lab (AID 2284220; active = hit-call score of the fitted dose curve at least 0.9, where 1 is the maximum)
Summary of the method: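 Read-out is neurite length from high-content imaging of βIII-tubulin/Alexa Fluor-488-labelled neurons, referenced to DMSO controls.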

[29] = CCTE_Mundy_HCI_hN2_NOG_NeuronCount: CCTE's Neurite Outgrowth Assay in human hN2 cells for Neuron Count, Mundy Lab (AID 2284221; active = hit-call score of the fitted dose curve at least 0.9, where 1 is the maximum)
Summary of the method: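 Read-out is the number of betaIII-tubulin-positive neurons imaged by automated high-content analysis, with DMSO as negative control.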

[30] = CCTE_Mundy_HCI_Cortical_Synap_Neur_Matur_CellBodySpotCount: CCTE's Synaptogenesis and Neurite Maturation Assay in rat cortical cells for Cell Body Spot Count, Mundy Lab (AID 2284223)
Summary of the method: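 Rat primary cortical cultures received AraC at DIV 5 to arrest glia, were dosed with chemical at DIV 7 with media change, and were fixed at DIV 12 (288.33 h). Synaptophysin puncta on MAP2-positive cell bodies per neuron were counted by high-content imaging versus DMSO.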

[31] = CCTE_Mundy_HCI_Cortical_NOG_NeuronCount: CCTE's Neurite Outgrowth Assay in rat cortical cells for Neuron Count, Mundy Lab (AID 2284236; active = hit-call score of the fitted dose curve at least 0.9, where 1 is the maximum;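 also: neurons counted by imaging betaIII-tubulin and Hoechst stained cortical cells; cells exposed to compound for about 48 hours before fixation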)
Summary of the method: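 Read-out: neuron number by high-content imaging of betaIII-tubulin (Alexa Fluor-488) and Hoechst-labelled rat primary cortical cells.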

[32] = CCTE_Mundy_HCI_hNP1_Casp3_7: CCTE's Caspase-Glo 3/7 Assay in human neuroprogenitor cells for Apoptosis, Mundy Lab (AID 2284240)
Summary of the method: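 Luminescent caspase-3/7 readout, 26.5 h post-dose, in human neural progenitor cells from WA09 embryonic stem cells. Cells grew 40–44 h at 37 °C, 5% CO2 before chemical addition. Activity analysed as signal increase over DMSO baseline.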

[33] = CCTE_Mundy_HCI_Cortical_Synap_Neur_Matur_NeuronCount: CCTE's Synaptogenesis and Neurite Maturation Assay in rat cortical cells for Neuron Count, Mundy Lab (AID 2284242; active = hit-call score of the fitted dose curve at least 0.9, where 1 is the maximum)
Summary of the method: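 Measured at DIV 12: fluorescently labelled neurons (Hoechst nuclei, MAP2) in rat primary cortical cultures, counted by high-content imaging. AraC suppressed glia from DIV 5; DMSO served as negative control.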

Measured: outcome

Chain of Cellular tumor antigen p53 (Homo sapiens) (P04637 whole entry, looked up): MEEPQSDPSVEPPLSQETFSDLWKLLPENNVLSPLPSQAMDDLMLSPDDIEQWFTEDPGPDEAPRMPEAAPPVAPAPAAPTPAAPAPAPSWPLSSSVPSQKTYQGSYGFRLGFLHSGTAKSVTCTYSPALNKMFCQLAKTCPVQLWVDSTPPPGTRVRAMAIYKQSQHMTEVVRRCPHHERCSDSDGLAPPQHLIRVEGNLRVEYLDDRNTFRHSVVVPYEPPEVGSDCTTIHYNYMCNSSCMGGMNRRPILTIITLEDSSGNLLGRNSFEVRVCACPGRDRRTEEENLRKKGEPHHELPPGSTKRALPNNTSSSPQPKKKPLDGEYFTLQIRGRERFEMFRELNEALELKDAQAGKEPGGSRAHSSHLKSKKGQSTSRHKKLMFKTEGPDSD

CN[C@]1(c2ccccc2Cl)CCCCC1=O
inactive: all assays above
